Results: PubChem BioAssay (NCI)
The panel holds about 79,000 compounds, 15% with a hit somewhere; the sample as a whole holds those more often. Active and inactive are the calls of the source. No stated cut-off is given here; in the data, active means growth inhibition above about 70%; inactive means the rest.

What was measured:
[1] = NCI Yeast Anticancer Drug Screen. Data for the rad50 strain (AID 155);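 further: 0% = growth of vehicle-only cultures of the same strain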; conditions: S. cerevisiae rad50 strain growth inhibition; at 50.0 µM; hits give high values
Summary of the method: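 Compounds were tested on a yeast strain with an engineered DNA damage repair alteration; the reported value is growth inhibition normalised to vehicle treatment.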

[2] = NCI Yeast Anticancer Drug Screen. Data for the mec2-1 strain (AID 157); conditions: S. cerevisiae mec2-1 strain, at 50.0 µM, hits give high values
Summary of the method: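 Yeast mec2-1 mutant treated with compound. Readout: growth inhibition vs vehicle controls.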

[3] = NCI Yeast Anticancer Drug Screen. Data for the sgs1 mgt1 strain (AID 161);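 further: 0% = growth of cultures given vehicle only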; conditions: S. cerevisiae sgs1 mgt1 strain, at 50.0 µM, hits give high values
Summary of the method: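 Genetically altered yeast, compound exposure, growth inhibition relative to vehicle.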

[4] = NCI Yeast Anticancer Drug Screen. Data for the cln2 rad14 strain (AID 165);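 further: 0% = growth equal to vehicle treated cultures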; conditions: S. cerevisiae cln2 rad14 strain, at 50.0 µM, hits give high values
Summary of the method: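 cln2 rad14 yeast strain; compound exposure; growth inhibition read vs vehicle controls.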

[5] = NCI Yeast Anticancer Drug Screen. Data for the bub3 strain (AID 167); conditions: S. cerevisiae bub3 mutant strain, at 50.0 µM, hits give high values
Summary of the method: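 Growth of a checkpoint-deficient yeast mutant is measured after compound exposure. Values represent inhibition relative to vehicle.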

[6] = NCI Yeast Anticancer Drug Screen. Data for the mlh1 rad18 strain (AID 175); conditions: S. cerevisiae mlh1 rad18 strain growth inhibition; at 50.0 µM; hits give high values
Summary of the method: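 Yeast w/ defined DNA-repair lesions; compound exposure; growth vs vehicle controls → % inhibition.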

Measured: growth inhibition

CCOC(=O)C1Sc2ccccc2N=C1C (stereo not given)
inactive: [1] 0% | [2] -15.8% | [3] -2.45% | [4] -1.25% | [5] -10.6% | [6] 2.6%

O=C1C(=O)c2ccccc2C(O)=C1Cc1ccccc1
inactive: [1] -15.2% | [2] 13.8% | [3] -11.9% | [4] 7.5% | [5] -36.8% | [6] 1.85%

c1csc(C2Nc3ccccc3N2)c1
inactive: [1] 17.6% | [2] -4.1% | [3] 25.6% | [4] 15.2% | [5] 0.5% | [6] 20.4%

COc1cccc(/C=C(\NC(C)=O)c2nc3ccc(Cl)cc3[nH]2)c1
inactive: [1] 1.8% | [2] -1.35% | [3] 8.75% | [4] 2.15% | [5] -3.85% | [6] 8.1%

Clc1ccc(CSc2nnc(SCc3ccc(Cl)c(Cl)c3)c3[nH]cnc23)cc1Cl
inactive: [1] 36.5% | [2] 6.15% | [3] 47.4% | [4] 30.6% | [5] 22.9% | [6] 3.1%

CN(C)c1ccc(N=Cc2ccc3c(c2)OCO3)cc1
inactive: [1] -6.65% | [2] 6.3% | [3] -15.3% | [4] -18.1% | [5] -6.1% | [6] -0.05%

Cn1c(=O)c2c(nc(N(CCN(N=O)c3nc4c(c(=O)n(C)c(=O)n4C)n3C)N=O)n2C)n(C)c1=O
inactive: [1] -11% | [2] -4.35% | [3] -25.7% | [4] -0.3% | [5] -8.85% | [6] -0.65%

O=[N+]([O-])c1cccc(S/N=C/c2c(O)ccc3ccccc23)c1
active: [1] 98.5% | [2] 99.1% | [3] 99.2% | [4] 72.8% | [5] 98.5% | [6] 97.8%

CC(C)(C)NC(=O)CCC(=O)O
inactive: [1] -8.65% | [2] -19.4% | [3] -16% | [4] -18.2% | [5] -2.3% | [6] -7.3%

c1ccc(CN2CCC(=NN3CCCCC3)CC2)cc1
inactive: [1] 19.9% | [2] -9.5% | [3] 23.2% | [4] 15.2% | [5] 17.9% | [6] -8.55%

COc1cccc2c1C(=O)c1c(C)c(C)c(C)c(C)c1-2
inactive: [1] 3.3% | [2] 6% | [3] 3.05% | [4] -1.7% | [5] 14.6% | [6] -10.1%

CN(C)CCCn1ncc(Sc2cc([N+](=O)[O-])ccc2N)c(Cl)c1=O
inactive: [1] 2.9% | [2] -6.35% | [3] -12.3% | [4] -8.25% | [5] -5.55% | [6] -6.9%

O=C(OC1COC(n2c(=O)oc3cc([N+](=O)[O-])c([N+](=O)[O-])cc32)C(OC(=O)c2ccccc2)C1OC(=O)c1ccccc1)c1ccccc1 (stereo not given)
inactive: [1] -5.15% | [2] 8.6% | [3] 14.4% | [4] -9.15% | [5] -8.55% | [6] 3.35%

Cn1nc(-c2ccccc2)c(-c2cc(-c3ccccc3)n[nH]2)c(N)c1=O
inactive: [1] 18.9% | [2] 12.4% | [3] 20.8% | [4] 7.9% | [5] 19.7% | [6] 22.9%

Cc1onc(-c2c(F)cccc2Cl)c1C(=O)OCc1c(F)cccc1Cl
inactive: [1] 6.8% | [2] -2.15% | [3] 20.9% | [4] 11.5% | [5] 25.1% | [6] 24.5%

S=c1cc(S)sc2c1c(=S)sc1nc3ccccn3c(=S)c12
inactive: [1] -2.35% | [2] 28.6% | [3] 35.3% | [4] 18% | [5] 24.6% | [6] 45%

NC(=O)c1csc(N)n1
inactive: [1] 4.4% | [2] 3.95% | [3] 0% | [4] 3.55% | [5] 9.3% | [6] -7.7%

O=C(Nc1ccc(NC(=O)Nc2ccc(C3=NCCN3)cc2)cc1)Nc1ccc(C2=NCCN2)cc1
inactive: [1] -7.7% | [2] 7.15% | [3] 7.65% | [4] -1.7% | [5] -21.1% | [6] -19.6%

N#CC(=Nc1ccccc1)c1cccc(Br)c1
inactive: [1] 34.5% | [2] 5.05% | [3] 18.9% | [4] 15.4% | [5] 21.4% | [6] 28.4%

O=C(Nc1ccc(Cl)cc1)Nc1nnc2nc(C(C(=O)c3ccc(O)cc3O)c3nc4nnc(NC(=O)Nc5ccc(Cl)cc5)n4[nH]c3=O)c(=O)[nH]n12
inactive: [1] 25.6% | [2] 39.9% | [3] 44.2% | [4] 60.9% | [5] 14.7% | [6] 12.3%

CCOC(Cn1ncc(C#N)c1N)OCC
inactive: [1] -13.7% | [2] -7.75% | [3] -25.5% | [4] -15.9% | [5] -5.95% | [6] 5.65%

N#C/C(=C\c1cc(Br)c(O)c(Br)c1)c1ccccn1
inactive: [1] 50.5% | [2] 50.1% | [3] 24.4% | [4] 2.55% | [5] -3.35% | [6] 52.6%

COC(=O)CCC(=O)C(CC(=O)OC)C(=O)CCC(=O)NCCc1ccccc1 (stereo not given)
inactive: [1] -30.1% | [2] -21.9% | [3] -41.5% | [4] 2.4% | [5] -24.2% | [6] -31.4%

CCOC(=O)c1[nH]c(Cc2[nH]c(C(=O)OCC)c(CC)c2C)c(C)c1CC
inactive: [1] 7.8% | [2] -1.1% | [3] -4.75% | [4] -3.65% | [5] -4.7% | [6] 24.2%

c1ccc(-c2nc3ccccc3nc2-c2ccc(Cc3ccc(-c4nc5ccccc5nc4-c4ccccc4)cc3)cc2)cc1
inactive: [1] 39.5% | [2] 19.1% | [3] 15.4% | [4] 21.2% | [5] -6.5% | [6] 25.1%

CCOc1ccc(Nc2nc(C)c(C(=O)CC(=O)C(=O)Nc3ccc(C(C)C)cc3C(C)C)s2)cc1
inactive: [1] -31.2% | [2] 10.1% | [3] 5.45% | [4] -14.8% | [5] -20% | [6] -38.4%

N=C1N=Nc2nc(C(C(=O)c3ccc(O)cc3O)c3nc4n(c3O)C(=N)N=N4)c(O)n21 (stereo not given)
inactive: [1] 2.35% | [2] -4.3% | [3] 7.15% | [4] -24% | [5] -15.3% | [6] -2.4%

CCCCCCCCCCCCCC(=O)Oc1ccc2ccccc2c1
inactive: [1] -4.05% | [2] 3.5% | [3] -3.85% | [4] 5.7% | [5] -10.1% | [6] 8.7%

CCC(O)C(=O)O (stereo not given)
inactive: [1] -28.6% | [2] -26.8% | [3] -20.9% | [4] -11.2% | [5] -9.9% | [6] -27.4%

CCN1C(=O)N(C)C(O)c2c1nc1ccccn1c2=O (stereo not given)
inactive: [1] -14.1% | [2] -8.35% | [3] -33.4% | [4] 3.65% | [5] -15.7% | [6] -19.6%

NCCOCC(N)C(=O)O (stereo not given)
inactive: [1] -9.3% | [2] -14.4% | [3] -52.4% | [4] -27.1% | [5] -51% | [6] 8.4%

Nc1cc([N+](=O)[O-])ccc1-c1ccc([N+](=O)[O-])cc1
inactive: [1] 3.25% | [2] -2.2% | [3] 8.1% | [4] 10.2% | [5] 15.2% | [6] -8.85%

Cc1ccc(NC2=CC(=O)C(=O)c3ccccc32)cc1C
inactive: [1] 35% | [2] 13.1% | [3] 19.4% | [4] 11.4% | [5] 34% | [6] 26.5%

CN(C)Cc1ccccc1COC(=O)c1ccccc1
inactive: [1] 19.1% | [2] 20.1% | [3] 26.1% | [4] 11.4% | [5] 17.4% | [6] 17.5%

C/C(CCc1cnc2ccccc2c1)=N/NC(N)=O
inactive: [1] 69.2% | [2] 27.5% | [4] 37.8% | [5] 67.3%
active: [3] 85.7% | [6] 95.6%

Cc1nc(N)[nH]c(=O)c1Cc1ccc(Cl)cc1Cl
inactive: [1] -1.65% | [2] -1.15% | [3] -5.7% | [4] -44.4% | [5] -12.6% | [6] 8.55%

O=c1[nH]cnc2oc(-c3ccccc3)nc12
inactive: [1] -0.3% | [2] -0.7% | [3] -6.35% | [4] -41.2% | [5] -15.8% | [6] 4.75%

Cn1c(=S)sc2ccc(S(=O)(=O)C(F)F)cc21
inactive: [1] 23.7% | [2] 20.9% | [3] 4.7% | [4] 12.8% | [5] 22.6% | [6] 25.1%

COCCCn1cnn2c(=O)c3ccccc3nc2c1=O
inactive: [1] -12% | [2] 2.85% | [3] 23.8% | [4] 12.4% | [5] 21.3% | [6] 6.25%

N=C(N)Sc1cc(O)c2ccccc2c1O
inactive: [1] -33% | [2] -6.45% | [3] -28.1% | [4] -45.8% | [5] 4.1% | [6] -2%
